Assay results published in PubChem BioAssay (NCATS).
Results filed as inconclusive are left out. Where a call stands in place of a potency, no number is given. Active and inactive are the calls of the source. Calls come from the whole dose curve; as a rule, active = well fitted inhibition curve with a large enough effect; inconclusive = small, poorly fitted or top-dose-only effect; inactive = no such curve, though single readings can be large or run the other way.
Potency is the fitted concentration of half-maximal effect.

The molecules below were run against Calcium and integrin-binding protein 1 (Homo sapiens) (UniProt Q99828) (assay: Confirmatory qHTS for Identification of Calcium Integrin Binding Protein 1 (CIB1) Competitor (AID 1508617; note: nearly all actives have a fitted effect of over 65% in size)). Conditions: CIB1 binding competition assay, biochemical qHTS; series mostly up to 114 µM.
Calcium and integrin-binding protein 1 (Homo sapiens), sequence (Q99828 whole entry, looked up): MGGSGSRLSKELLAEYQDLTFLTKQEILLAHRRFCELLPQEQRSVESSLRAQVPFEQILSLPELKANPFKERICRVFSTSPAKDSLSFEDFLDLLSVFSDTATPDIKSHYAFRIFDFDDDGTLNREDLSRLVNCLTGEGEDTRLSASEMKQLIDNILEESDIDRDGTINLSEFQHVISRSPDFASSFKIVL
Outline: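 Fluorescence polarization competition: CIB1-GST (1 uM final) in 5 mM HEPES pH 7.4, 125 mM NaCl, 5 mM CaCl2, 0.01% Tween20 preincubated 15 min RT with compound (up to 114 uM), then FITC-alphaIIb peptide (100 nM) added, 15 min RT.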
`CC(OC(=O)c1ccc(S(C)(=O)=O)c([N+](=O)[O-])c1)C(=O)NC1C2CC3CC(C2)CC1C3` (stereo not given) was tested, and the Potency was “inactive”. With `O=C(c1ccc(-c2cc(O)c3ncccc3c2)cc1)N1CCNCC1` the Potency was “inactive”. With `CCOc1ccc(CCNC(=O)c2ccc(N3N=C(C)CC3=O)cc2)cc1OCC` the Potency was “inactive”. For `CN1CCN(c2ccc(-c3cc(O)c4ncccc4c3)cc2)CC1`, the Potency was “inactive”. `Cc1ccccc1NC(=O)CN1C(=O)N/C(=C\c2cn(-c3cccc(C(=O)O)c3)cn2)C1=O` was tested, and the Potency was “inactive”. For `O=C1CCCC2=C1C(c1cccnc1Br)N=C(Nc1nc3ccccc3o1)N2` (stereo not given), the Potency was “inactive”. In the case of `O=C1CCCC2=C1C(c1ccn[nH]1)N=C(Nc1nc3ccccc3o1)N2` (stereo not given), the Potency is reported as “inactive”. In the case of `CC1CCC2(C1)N=C(Nc1nc3ccccc3o1)NC1=C2C(=O)CCC1` (stereo not given), the Potency is reported as “inactive”. `CC1(C)OB(c2ccc(O)c3ncc(N4CCNCC4)cc23)OC1(C)C` was tested, and the Potency was 31.6 µM (active). With `O=C(NNC(=O)c1nc2ccccc2[nH]1)OCc1ccccc1` the Potency was “inactive”. With `O=C1CCCC2=C1C(c1ccncc1)N=C(Nc1nc3ccccc3o1)N2` (stereo not given) the Potency was “inactive”. For `CSc1cc2c(s1)c1cnn(Cc3cccc(N)c3)c(=O)c1n2C`, the Potency was 39.8 µM (active). `CN(CC(=O)Nc1ccc(N2CCOCC2)cc1)Cc1c(O)ccc2ccccc12` was tested, and the Potency was “inactive”. For `NC(=O)c1cccc(-c2cnc3c(O)ccc(C(=O)O)c3c2)c1`, the Potency was “inactive”. For `CCc1ccc(NC(=O)C(=O)NNC(=O)c2cccs2)cc1`, the Potency was “inactive”. `C/C(=C\c1ccc2c(c1)OCO2)C1Nc2cccc3cccc(c23)N1` was tested, and the Potency was “inactive”. `C=CCNc1oc(-c2ccc(Cl)cc2)nc1C#N` was tested, and the Potency was 44.7 µM (active). For `COC(=O)c1ccc(O)c2ncc(-c3ccc(C(=O)NCCCN(C)C)cc3)cc12`, the Potency was “inactive”. In the case of `c1ccc(-n2ccc(-c3nnc4n3CCCCC4)c2)cc1`, the Potency is reported as 50.1 µM (active). With `O=[S+]([O-])(Nc1nccs1)c1ccc(NCc2cc(Cl)cc(Br)c2O)cc1` the Potency was “inactive”. In the case of `O=C(Cc1ccccc1)NC(c1ccco1)c1cc(Cl)c2cccnc2c1O` (stereo not given), the Potency is reported as “inactive”. In the case of `CC(O)c1ccc(-c2ccc3ncnc(N4CCOCC4)c3c2)o1` (stereo not given), the Potency is reported as “inactive”. `CC(C)(C)OC(=O)CC(=O)NNC(=O)c1nc2ccccc2[nH]1` was tested, and the Potency was “inactive”. With `O=C(Cc1ccc(Cl)c(Cl)c1)Nc1ccc([S+](=O)([O-])Nc2nnc(-c3ccccn3)s2)cc1` the Potency was 35.5 µM (active). For `COc1ccc2c(=O)n3nc(Nc4cccc(N5CCN(C)CC5)c4)sc3nc2c1`, the Potency was “inactive”. For `NC(=O)C1CCN(c2nc(-c3ccccc3N)cs2)CC1`, the Potency was “inactive”. With `CN(C)c1cnc2c(O)cccc2c1` the Potency was “inactive”. With `O=C(O)c1ccc(O)c2ncc(N3CCC(N4CCOCC4)C3)cc12` (stereo not given) the Potency was “inactive”. In the case of `Cc1ccc(C(=O)NC(c2ccco2)c2cc(Cl)c3cccnc3c2O)cc1` (stereo not given), the Potency is reported as “inactive”. In the case of `Oc1cccc2cc(C3CC3)cnc12`, the Potency is reported as “inactive”. For `O=C(O)c1ccccc1SC1=NS(=O)(=O)c2ccccc21`, the Potency was “inactive”. In the case of `O=C1CCCC2=C1C(c1ncccc1C(F)(F)F)N=C(Nc1nc3ccccc3o1)N2` (stereo not given), the Potency is reported as “inactive”. For `Cc1ccc(OCCn2c(CCNC(=O)c3ccsc3)nc3ccccc32)cc1`, the Potency was “inactive”. `Cc1ccsc1C1N=C(Nc2nc3ccccc3o2)NC2=C1C(=O)CCC2` (stereo not given) was tested, and the Potency was “inactive”. For `Fc1ccc(NC(=S)Nc2nnc(-c3ccncc3)s2)cc1C(F)(F)F`, the Potency was “inactive”. In the case of `O=C1CCCC2=C1C1(CCCOC1)N=C(Nc1nc3ccccc3o1)N2` (stereo not given), the Potency is reported as “inactive”. For `O=C(NC(c1ccco1)c1cc(Cl)c2cccnc2c1O)c1cccs1` (stereo not given), the Potency was “inactive”. `NC(=O)c1ccc(O)c2ncccc12` was tested, and the Potency was “inactive”. With `CC(C)c1nc(Nc2nc3ccccc3o2)nc2c1CCCC2` the Potency was “inactive”. With `CC1(C)N=C(Nc2nc3ccccc3o2)NC2=C1C(=O)CCC2` the Potency was “inactive”.
